# According to the supplement of paper PMC4466140:
# B1: unnamed (peptide)
# chain: STKKPRPPVKSKPKH
# B2: unnamed (peptide)
# chain: SNRRPVPRRPSQPLN
# Molecular target: AgAbp1
# Assay: SPOT peptide array binding signal intensity (averaged, normalized) (arbitrary units (background-subtracted, floor 0; scale differs between SH3 domains)); higher = stronger binding of the SH3 domain to the peptide
# Procedure, shortened: (§1)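 Four yeast species supplied the SH3 domains, which were expressed as GST fusions in E. coli BL21(DE3) and purified on glutathione Sepharose. Incubation with cellulose membranes carrying synthetic 15-mer peptides, cysteines exchanged for serines, ran overnight at 4°C at 10 μg/ml in TBS-based blocking buffer. Binding signal is reported as normalized, background-subtracted spot intensity averaged over replicates, in arbitrary units not shared between domains.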
row,Binder,SPOT peptide array binding signal intensity
1,B1,553
2,B2,587

# Molecular target: AgBbc1
# Assay: as above
# Procedure, shortened: as §1
row,Binder,SPOT peptide array binding signal intensity
1,B1,104
2,B2,790

# Molecular target: AgBem1-D1
# Assay: as above
# Procedure, shortened: as §1
row,Binder,SPOT peptide array binding signal intensity
1,B1,1
2,B2,12

# Molecular target: AgBzz1-D1
# Assay: as above
# Procedure, shortened: as §1
row,Binder,SPOT peptide array binding signal intensity
1,B1,72
2,B2,157

# Molecular target: AgBzz1-D2
# Assay: as above
# Procedure, shortened: as §1
row,Binder,SPOT peptide array binding signal intensity
1,B1,38
2,B2,61.8

# Molecular target: AgCyk3
# Assay: as above
# Procedure, shortened: as §1
row,Binder,SPOT peptide array binding signal intensity
1,B1,≤ 0
2,B2,7.5

# Molecular target: AgFus1
# Assay: as above
# Procedure, shortened: as §1
row,Binder,SPOT peptide array binding signal intensity
1,B1,9
2,B2,27

# Molecular target: AgHof1
# Assay: as above
# Procedure, shortened: as §1
row,Binder,SPOT peptide array binding signal intensity
1,B1,1.25
2,B2,9

# Molecular target: AgHse1
# Assay: as above
# Procedure, shortened: as §1
row,Binder,SPOT peptide array binding signal intensity
1,B1,71.5
2,B2,18.2

# Molecular target: AgLsb1
# Assay: as above
# Procedure, shortened: as §1
row,Binder,SPOT peptide array binding signal intensity
1,B1,≤ 0
2,B2,23.5

# Molecular target: AgLsb4
# Assay: as above
# Procedure, shortened: as §1
row,Binder,SPOT peptide array binding signal intensity
1,B1,4
2,B2,3680

# Molecular target: AgMyo5
# Assay: as above
# Procedure, shortened: as §1
row,Binder,SPOT peptide array binding signal intensity
1,B1,3.25
2,B2,0.25

# Molecular target: AgNbp2
# Assay: as above
# Procedure, shortened: as §1
row,Binder,SPOT peptide array binding signal intensity
1,B1,9
2,B2,1230

# Molecular target: AgRvs167
# Assay: as above
# Procedure, shortened: as §1
row,Binder,SPOT peptide array binding signal intensity
1,B1,1.83
2,B2,64.1

# Molecular target: AgSho1
# Assay: as above
# Procedure, shortened: as §1
row,Binder,SPOT peptide array binding signal intensity
1,B1,23
2,B2,5.75

# Molecular target: AgSla1-D1-D2
# Assay: as above
# Procedure, shortened: as §1
row,Binder,SPOT peptide array binding signal intensity
1,B1,7
2,B2,≤ 0

# Molecular target: AgSla1-D3
# Assay: as above
# Procedure, shortened: as §1
row,Binder,SPOT peptide array binding signal intensity
1,B1,≤ 0
2,B2,3

# Molecular target: CaAbp1-D1
# Assay: as above
# Procedure, shortened: as §1
row,Binder,SPOT peptide array binding signal intensity
1,B1,1410
2,B2,328

# Molecular target: CaAbp1-D2
# Assay: as above
# Procedure, shortened: as §1
row,Binder,SPOT peptide array binding signal intensity
1,B1,1100
2,B2,574

# Molecular target: CaBbc1
# Assay: as above
# Procedure, shortened: as §1
row,Binder,SPOT peptide array binding signal intensity
1,B1,292
2,B2,1250

# Molecular target: CaBem1-D1
# Assay: as above
# Procedure, shortened: as §1
row,Binder,SPOT peptide array binding signal intensity
1,B1,4
2,B2,135

# Molecular target: CaBzz1-D1
# Assay: as above
# Procedure, shortened: as §1
row,Binder,SPOT peptide array binding signal intensity
1,B1,104
2,B2,380

# Molecular target: CaBzz1-D2
# Assay: as above
# Procedure, shortened: as §1
row,Binder,SPOT peptide array binding signal intensity
1,B1,104
2,B2,153

# Molecular target: CaCyk3
# Assay: as above
# Procedure, shortened: as §1
row,Binder,SPOT peptide array binding signal intensity
1,B1,2
2,B2,464

# Molecular target: CaFus1
# Assay: as above
# Procedure, shortened: as §1
row,Binder,SPOT peptide array binding signal intensity
1,B1,29
2,B2,111

# Molecular target: CaHof1
# Assay: as above
# Procedure, shortened: as §1
row,Binder,SPOT peptide array binding signal intensity
1,B1,1.25
2,B2,≤ 0

# Molecular target: CaHse1
# Assay: as above
# Procedure, shortened: as §1
row,Binder,SPOT peptide array binding signal intensity
1,B1,≤ 0
2,B2,20.5

# Molecular target: CaLsb1
# Assay: as above
# Procedure, shortened: as §1
row,Binder,SPOT peptide array binding signal intensity
1,B1,0.5
2,B2,2

# Molecular target: CaLsb4
# Assay: as above
# Procedure, shortened: as §1
row,Binder,SPOT peptide array binding signal intensity
1,B1,≤ 0
2,B2,4120

# Molecular target: CaMyo5
# Assay: as above
# Procedure, shortened: as §1
row,Binder,SPOT peptide array binding signal intensity
1,B1,2.5
2,B2,2.75

# Molecular target: CaNbp2
# Assay: as above
# Procedure, shortened: as §1
row,Binder,SPOT peptide array binding signal intensity
1,B1,21
2,B2,1960

# Molecular target: CaRvs167
# Assay: as above
# Procedure, shortened: as §1
row,Binder,SPOT peptide array binding signal intensity
1,B1,0.333
2,B2,303

# Molecular target: CaRvs167-3
# Assay: as above
# Procedure, shortened: as §1
row,Binder,SPOT peptide array binding signal intensity
1,B1,6.25
2,B2,3.5

# Molecular target: CaSho1
# Assay: as above
# Procedure, shortened: as §1
row,Binder,SPOT peptide array binding signal intensity
1,B1,19.5
2,B2,≤ 0

# Molecular target: CaSla1-D1-D2
# Assay: as above
# Procedure, shortened: as §1
row,Binder,SPOT peptide array binding signal intensity
1,B1,318
2,B2,1570

# Molecular target: CaSla1-D3
# Assay: as above
# Procedure, shortened: as §1
row,Binder,SPOT peptide array binding signal intensity
1,B1,≤ 0
2,B2,14.2

# Molecular target: ScAbp1
# Assay: as above
# Procedure, shortened: as §1
row,Binder,SPOT peptide array binding signal intensity
1,B1,2130
2,B2,306

# Molecular target: ScBbc1
# Assay: as above
# Procedure, shortened: as §1
row,Binder,SPOT peptide array binding signal intensity
1,B1,5.5
2,B2,478

# Molecular target: ScBem1-D1
# Assay: as above
# Procedure, shortened: as §1
row,Binder,SPOT peptide array binding signal intensity
1,B1,14
2,B2,22

# Molecular target: ScBzz1-D1
# Assay: as above
# Procedure, shortened: as §1
row,Binder,SPOT peptide array binding signal intensity
1,B1,4.5
2,B2,11.5

# Molecular target: ScBzz1-D2
# Assay: as above
# Procedure, shortened: as §1
row,Binder,SPOT peptide array binding signal intensity
1,B1,13
2,B2,36.5

# Molecular target: ScCyk3
# Assay: as above
# Procedure, shortened: as §1
row,Binder,SPOT peptide array binding signal intensity
1,B1,≤ 0
2,B2,17

# Molecular target: ScFus1
# Assay: as above
# Procedure, shortened: as §1
row,Binder,SPOT peptide array binding signal intensity
1,B1,≤ 0
2,B2,56.8

# Molecular target: ScHof1
# Assay: as above
# Procedure, shortened: as §1
row,Binder,SPOT peptide array binding signal intensity
1,B1,≤ 0
2,B2,≤ 0

# Molecular target: ScHse1
# Assay: as above
# Procedure, shortened: as §1
row,Binder,SPOT peptide array binding signal intensity
1,B1,110
2,B2,639

# Molecular target: ScLsb1
# Assay: as above
# Procedure, shortened: as §1
row,Binder,SPOT peptide array binding signal intensity
1,B1,0.5
2,B2,425

# Molecular target: ScLsb2
# Assay: as above
# Procedure, shortened: as §1
row,Binder,SPOT peptide array binding signal intensity
1,B1,3
2,B2,8.5

# Molecular target: ScLsb3
# Assay: as above
# Procedure, shortened: as §1
row,Binder,SPOT peptide array binding signal intensity
1,B1,153
2,B2,6520

# Molecular target: ScLsb4
# Assay: as above
# Procedure, shortened: as §1
row,Binder,SPOT peptide array binding signal intensity
1,B1,1
2,B2,1140

# Molecular target: ScMyo3
# Assay: as above
# Procedure, shortened: as §1
row,Binder,SPOT peptide array binding signal intensity
1,B1,5.5
2,B2,4.75

# Molecular target: ScMyo5
# Assay: as above
# Procedure, shortened: as §1
row,Binder,SPOT peptide array binding signal intensity
1,B1,≤ 0
2,B2,2.75

# Molecular target: ScNbp2
# Assay: as above
# Procedure, shortened: as §1
row,Binder,SPOT peptide array binding signal intensity
1,B1,22
2,B2,2500

# Molecular target: ScPex13
# Assay: as above
# Procedure, shortened: as §1
row,Binder,SPOT peptide array binding signal intensity
1,B1,≤ 0
2,B2,377

# Molecular target: ScRvs167
# Assay: as above
# Procedure, shortened: as §1
row,Binder,SPOT peptide array binding signal intensity
1,B1,≤ 0
2,B2,2630

# Molecular target: ScSho1
# Assay: as above
# Procedure, shortened: as §1
row,Binder,SPOT peptide array binding signal intensity
1,B1,269
2,B2,83

# Molecular target: ScSla1-D1-D2
# Assay: as above
# Procedure, shortened: as §1
row,Binder,SPOT peptide array binding signal intensity
1,B1,34.5
2,B2,2640

# Molecular target: ScSla1-D3
# Assay: as above
# Procedure, shortened: as §1
row,Binder,SPOT peptide array binding signal intensity
1,B1,16.8
2,B2,66.1

# Molecular target: SpAbp1-D1
# Assay: as above
# Procedure, shortened: as §1
row,Binder,SPOT peptide array binding signal intensity
1,B1,193
2,B2,352

# Molecular target: SpBbc1
# Assay: as above
# Procedure, shortened: as §1
row,Binder,SPOT peptide array binding signal intensity
1,B1,8
2,B2,472

# Molecular target: SpBzz1-D1
# Assay: as above
# Procedure, shortened: as §1
row,Binder,SPOT peptide array binding signal intensity
1,B1,47
2,B2,500

# Molecular target: SpBzz1-D2
# Assay: as above
# Procedure, shortened: as §1
row,Binder,SPOT peptide array binding signal intensity
1,B2,0.75

# Molecular target: SpCyk3
# Assay: as above
# Procedure, shortened: as §1
row,Binder,SPOT peptide array binding signal intensity
1,B2,6

# Molecular target: SpHof1
# Assay: as above
# Procedure, shortened: as §1
row,Binder,SPOT peptide array binding signal intensity
1,B2,245

# Molecular target: SpHof1-2
# Assay: as above
# Procedure, shortened: as §1
row,Binder,SPOT peptide array binding signal intensity
1,B2,204

# Molecular target: SpHof1-3
# Assay: as above
# Procedure, shortened: as §1
row,Binder,SPOT peptide array binding signal intensity
1,B2,302

# Molecular target: SpHse1
# Assay: as above
# Procedure, shortened: as §1
row,Binder,SPOT peptide array binding signal intensity
1,B2,91.5

# Molecular target: SpLsb1
# Assay: as above
# Procedure, shortened: as §1
row,Binder,SPOT peptide array binding signal intensity
1,B2,96

# Molecular target: SpLsb4
# Assay: as above
# Procedure, shortened: as §1
row,Binder,SPOT peptide array binding signal intensity
1,B2,2870

# Molecular target: SpMyo1
# Assay: as above
# Procedure, shortened: as §1
row,Binder,SPOT peptide array binding signal intensity
1,B2,73.1

# Molecular target: SpNbp2
# Assay: as above
# Procedure, shortened: as §1
row,Binder,SPOT peptide array binding signal intensity
1,B2,21.5

# Molecular target: SpPex13
# Assay: as above
# Procedure, shortened: as §1
row,Binder,SPOT peptide array binding signal intensity
1,B2,4

# Molecular target: SpRvs167
# Assay: as above
# Procedure, shortened: as §1
row,Binder,SPOT peptide array binding signal intensity
1,B2,1830

# Molecular target: SpSla1-D1-D2
# Assay: as above
# Procedure, shortened: as §1
row,Binder,SPOT peptide array binding signal intensity
1,B2,21

# Molecular target: SpSla1-D3
# Assay: as above
# Procedure, shortened: as §1
row,Binder,SPOT peptide array binding signal intensity
1,B2,0.5
